# Source: PubChem (National Center for Advancing Translational Sciences (NCATS))
# Pf growth 96h – Primary qHTS for delayed death inhibitors of the malarial parasite plastid, 96 hour incubation. Potency, µM (titrated, usually from 28.7 µM), for inactives: top-dose activity change, negative = inhibition, hits mostly inhibitors. P. falciparum luciferase reporter growth, 96 h. actives 6.9% (n = 320,000). AID 504834, 2011; active means well fitted inhibition curve with a large enough effect; inconclusive means small, poorly fitted or top-dose-only effect, or another doubt; inactive means no such curve, though single readings can be large or run the other way; further: potency means the concentration at half of the fitted maximal effect; on the % scale 0 is the no-effect control and ±100 the full control effect
#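 Erythrocytes infected with luciferase-expressing P. falciparum were dispensed at 2% hematocrit and 0.05% parasitemia (final), then incubated with compounds 96 hours at 37 C in 5% CO2. Luminescence after detection reagent addition reported growth.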
# Shiga toxin inh – A qHTS for Small Molecule Inhibitors of Shiga Toxin | Vero cells, Shiga toxin protein synthesis inhibition reporter | inhibition, % at 38.7 µM | actives 9.2% (n = 290,000) | AID 2315, 2010; in the data active means inhibition mostly above about 28%, no sharp cut-off; inactive means mostly below about 43%; further: 0% is about no effect
# SARS PLP yeast – qHTS of Yeast-based Assay for SARS-CoV PLP | AID 485353, 2010 | S. cerevisiae expressing SARS-CoV PLpro, growth rescue | Potency, µM (doses to about 32.9 µM), for inactives: at the highest dose activity, positive = growth rescue, most hits filed as activators | actives 0.19% (n = 330,000); further: potency means the concentration at half of the fitted maximal effect; 0% is about no effect; nearly all actives have a fitted effect of over 55% in size
# Pf growth 48h – Primary qHTS for delayed death inhibitors of the malarial parasite plastid, 48 hour incubation; P. falciparum luciferase growth in erythrocytes, 48 h; AID 504832, 2011; actives 5.9% (n = 310,000); Potency, µM (series often up to 28.7 µM), inactives show at the highest dose activity change, negative = inhibition, hits mostly inhibitors; active means well fitted inhibition curve with a large enough effect; inconclusive means small, poorly fitted or top-dose-only effect, or another doubt; inactive means no such curve, though single readings can be large or run the other way; further: potency means the concentration at half of the fitted maximal effect; on the % scale 0 is the no-effect control and ±100 the full control effect
#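 Luciferase-expressing parasites in RBCs, 2% Hct / 0.1% parasitemia final; RPMI 1640 + 0.5% Albumax; 37 C, 5% CO2, one generation; luminescence read-out, lower signal = inhibition.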
# NS1 inh – qHTS Assay for Inhibitors of Influenza NS1 Protein Function. Potency, µM (top dose mostly 46.1 µM), for inactives: top-dose activity, positive = more growth. actives 0.4% (n = 270,000). AID 2326, 2010; further: potency means the concentration at half of the fitted maximal effect; actives are rising curves; nearly all actives have a fitted effect of over 50% in size
#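 OD600 was taken as the measure of yeast growth restored by compound in an NS1-expressing S. cerevisiae strain. Cells had been washed out of glucose medium and diluted 1:100 into galactose -URA medium, pH 6.0.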
# Cycloheximide cs – Cycloheximide Counterscreen for Small Molecule Inhibitors of Shiga Toxin; cell reporter, cycloheximide protein synthesis inhibition counterscreen; max response, %; actives 12% (n = 300,000); in the data active means max response mostly above about 13%, no sharp cut-off; inactive means mostly below about 14%; further: read at 38.3 µM for the half of the compounds with a filed dose; 0% is about no effect
# The depositor's hits bear a star; u = inconclusive; x = no result shown; [ ] = remark or other dose. Shown are actives, neighbours in structure and some others; about 21% of the full set was active somewhere. Unless noted, the call rests on the fitted dose curve.
SMILES,Pf growth 96h,Shiga toxin inh,SARS PLP yeast,Pf growth 48h,NS1 inh,Cycloheximide cs
O=Nc1c(O)n(Cc2ccccc2)c2ccccc12,-6%,-9,-2%,-19%,-5%,-2
CCC(C(=O)NCc1cccs1)n1nc(C)n2c(cc3occc32)c1=O (configuration not stated),27%,-3,x,55%,24%,-3
O=C(NNC(=O)c1cc(S(=O)(=O)N2CCOCC2)c(Cl)cc1Cl)c1ccccc1F,x,x,-1%,x,x,x
COc1ccc(Oc2ccc(/C=C/C(=O)c3ccc(O)cc3)cc2[N+](=O)[O-])cc1,12µM*,20,-13%,12µM*,11%,7
COc1ccc(CCc2cc(OC)cc(=O)o2)cc1,1.9µM*,32,0%,9%,-3%,19*
CC(C)(C)C(=O)O/N=C(\N)c1ccc([N+](=O)[O-])s1,u,22,-1%,u,-5%,24*
CC(=O)Nc1ccc(S(=O)(=O)NCCCN2CCOCC2)cc1,-63%,-2,9%,12%,-4%,8
CC(OC(=O)CSc1ccc(F)cc1)C(=O)NC1(C#N)CCCCC1 (configuration not stated),27%,18,2%,9%,9%,7.3*
CC(C#N)Sc1ncnc2sc(-c3ccccc3)cc12 (configuration not stated),-20%,24,-1%,-12%,-4%,15
COc1ccc(OC)c(CNc2ncc(-c3ccc(F)cc3)n2C)c1,15µM*,15,3%,u,7%,11
Cc1nc(N2CCOCC2)c2c3c(sc2n1)CCC3,u,-16,-3%,10µM*,x,-5
O=C(CSc1nnc2ccccn12)Nc1nsc(-c2ccccc2)n1,11%,21,3%,31%,14%,19*
COCC(C)n1c(SCC(=O)c2cc(C)n(C)c2C)nc2ccccc2c1=O (configuration not stated),u,-10,0%,13µM*,x,-4
CCOC(=O)c1ccc(NC(=O)CSc2nc(SC)ns2)cc1,u,60*,x,-19%,-144%,48*
OC[C@@H]1O[C@](CO)(O[C@H]2O[C@H](CO)[C@@H](O)[C@H](O)[C@H]2O)[C@H](O)[C@H]1O,-7%,x,x,-6%,x,x
O=C(CN(C(=O)c1csnn1)c1ccc2c(c1)OCCO2)NCc1ccc(F)cc1,-13%,40,0%,50%,-17%,1
C=CCn1c(SCC(=O)Nc2ccc(C(=O)O)cc2)nnc1-c1cccnc1,5%,5,2%,53%,-5%,2
CC(C)CCNC(=O)c1ccc2c(c1)ncn2C1CCCCC1,u,42*,-3%,u,-16%,19
CC(=O)N1CCN(c2nc3ccc(Br)cc3s2)CC1,67%,53*,-6%,85%,0%,27*
CCOC(=O)C1(Cc2ccc(OC)cc2)CCN(C(=O)c2cccc3nccnc23)CC1,-16%,10,1%,-18%,-10%,10
COc1ccc(Cl)cc1/C=C/c1ccc2cccc(O)c2n1,7%,73*,-1%,x,2%,46*
CCOCCCn1c(=NC(=O)c2ccc(OC)c(OC)c2)c(C#N)cc2c(=O)n3cccc(C)c3nc21,x,-11,1%,2.3µM*,2%,-1
Cc1c(C(=O)N2CCN(C3CCS(=O)(=O)C3)CC2)oc2c(F)cccc12 (configuration not stated),u,x,-8%[6.58 µM],14%,x,x
CCC(=O)N1CCN(c2ccc(NC(=O)c3cccs3)cc2)CC1,13µM*,68*,-1%,-5%,5%,15*
COc1ccc(SCC(Cc2ccccc2)N2CCN(C)CCC2=O)cc1 (configuration not stated),x,-20,x,x,x,-5
SMILES,Pf growth 96h,Shiga toxin inh,SARS PLP yeast,Pf growth 48h,NS1 inh,Cycloheximide cs
CSc1ccc(/C=C/C(=O)OCC(=O)NC2CC2)cc1,u,x,-1%,-9%,x,x
Nc1nc2ccccc2n1Cc1ccc(Cl)c(Cl)c1,u,x,-4%,10µM*,-1%,-2
O=C(CCSc1ccc(Br)cc1)Nc1cccnc1,7%,3,-9%,-1%,-40%,-2
NC(=O)NC(=O)COC(=O)c1cccnc1Nc1ccccc1F,38%,7,0%,37%,2%,11
Cc1ccccc1C(=O)N(CC(=O)Nc1sc(C)c(C)c1C(N)=O)C1CCCC1,23%,-3,0%,-18%,15%,5
Nc1ncc(Br)cc1N=Cc1ccccc1,34%,27*,11%,4%,-19%,75*
